MITF primary – inhibitors of human MITF | 650,000 tested, 0.91% active | inhibition, % at 2.6 µM | AlphaScreen MITF homodimerization, bead proximity signal | O75030; in the data active = inhibition above about 50%
FBW7 activator – activators of human E3 ligase FBW7. AlphaScreen FBW7–phospho-cyclin E peptide binding, activator screen. 650,000 tested, 0.13% active. normalized activity (activation), % at 26.1 µM. Q969H0; in the data active = normalized activity above about 1.9%;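 also: purified mutant Fbw7 with reduced substrate affinity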
Target sequence (Q969H0 whole entry, looked up): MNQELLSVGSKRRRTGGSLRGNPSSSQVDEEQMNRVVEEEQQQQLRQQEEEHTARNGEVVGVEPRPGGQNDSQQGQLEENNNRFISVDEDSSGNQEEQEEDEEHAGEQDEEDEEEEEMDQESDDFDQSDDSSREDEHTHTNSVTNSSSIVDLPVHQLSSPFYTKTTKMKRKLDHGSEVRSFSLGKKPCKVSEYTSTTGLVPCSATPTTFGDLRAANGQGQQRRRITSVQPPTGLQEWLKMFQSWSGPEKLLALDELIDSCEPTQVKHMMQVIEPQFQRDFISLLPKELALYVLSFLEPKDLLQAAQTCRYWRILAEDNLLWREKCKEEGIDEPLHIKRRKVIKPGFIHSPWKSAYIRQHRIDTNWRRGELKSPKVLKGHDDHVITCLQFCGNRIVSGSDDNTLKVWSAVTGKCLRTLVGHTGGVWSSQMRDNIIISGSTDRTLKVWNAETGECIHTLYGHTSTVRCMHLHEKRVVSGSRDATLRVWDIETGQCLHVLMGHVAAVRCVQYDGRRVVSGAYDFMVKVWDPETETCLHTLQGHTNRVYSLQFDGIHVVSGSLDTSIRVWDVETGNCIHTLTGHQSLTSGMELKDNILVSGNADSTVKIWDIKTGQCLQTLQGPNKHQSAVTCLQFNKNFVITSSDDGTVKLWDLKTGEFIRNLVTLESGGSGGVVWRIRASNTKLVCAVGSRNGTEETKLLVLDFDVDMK
GPR151 activ – activators of human GPR151 | 650,000 tested, 1% active | PathHunter beta-arrestin GPR151 cells, luminescence | AID 1508602 | activation, % at 11.2 µM | Q8TDV0; in the data active = activation above about 4.9%
TEAD-YAP inh – TEAD-YAP interaction inhibition; AID 1259422; inhibition, % at 9.12 µM; HEK-TIYL cells, TEAD-Gal4/YAP UAS-luciferase luminescence; 640,000 tested, 1.4% active; in the data active = inhibition above about 32%
MITF inh conf – confirmation of human MITF inhibitors; shares compounds with MITF primary; AlphaScreen MITF homodimerization, biotin/His-MITF beads; inhibition, % at 2.6 µM; 4,700 tested, 16% active;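 active = inhibition above a cutoff derived from the DMSO control wells, cut at about 28% in these data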;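 also: inhibitors lower the bead chemiluminescence by keeping MITF from dimerizing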
AS interf DR – AlphaScreen optical interference, dose response counter-screen. shares compounds with MITF primary. AlphaScreen optical interference counterscreen, cell-free. IC50, µM. 480 tested, 6% active; call rule not given here
AlphaScreen intf2 – optically interferes with AlphaScreen signal; AID 1259376; shares compounds with MITF primary; LysRS AlphaScreen counterscreen, signal interference, triplicate; 4,700 tested, 7.6% active; inhibition, % at 2.6 µM;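 active = inhibition above a cutoff derived from the DMSO control wells, cut at about 30% in these data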
Numbers stand for hits. Rows were chosen to be rich in hits. Some 3.4% of all compounds tested hit in one or more screens of this group.

`c1cn(-c2ccc(Nc3nc4ncnc(NCCN5CCOCC5)c4[nH]3)cc2)cn1` gave MITF primary 87.7, FBW7 activator inactive, GPR151 activ inactive, TEAD-YAP inh inactive, MITF inh conf inactive and AlphaScreen intf2 inactive.
For O=C(CCCCCn1nnc2ccccc2c1=O)N1CCC(O)(c2cccc(C(F)(F)F)c2)CC1 the results were MITF primary 74, FBW7 activator inactive, GPR151 activ inactive, TEAD-YAP inh inactive, MITF inh conf inactive and AlphaScreen intf2 inactive.
For CCN1CCN(C/C=C/c2ccccc2[N+](=O)[O-])CC1 the results were MITF primary 60, FBW7 activator inactive, GPR151 activ inactive, TEAD-YAP inh inactive, MITF inh conf inactive and AlphaScreen intf2 inactive.
CCCOc1ccc(C(=O)Nc2ccc(N3CCN(C(=O)CCC)CC3)cc2)cc1 was read as MITF primary inactive, FBW7 activator inactive, GPR151 activ inactive and TEAD-YAP inh inactive.
For COCCNC(=O)/C(C#N)=C/c1c(Oc2cc(C)cc(C)c2)nc2c(C)cccn2c1=O the results were MITF primary inactive, FBW7 activator inactive, GPR151 activ inactive and TEAD-YAP inh inactive.
O=C(Nc1ccc(N2CCOCC2)cc1)c1ccnc(Nc2ncccn2)c1 was read as MITF primary 59, FBW7 activator inactive, GPR151 activ inactive, TEAD-YAP inh inactive, MITF inh conf 84, AS interf DR inactive and AlphaScreen intf2 inactive.
Screening CCc1ccccc1NC(=O)CN(C)C(=O)CN(C)Cc1ccccc1OC returned MITF primary 81.0, FBW7 activator inactive, GPR151 activ inactive, TEAD-YAP inh inactive, MITF inh conf inactive and AlphaScreen intf2 inactive.
Cc1ccc(S(=O)(=O)Oc2ccccc2/C=N/N=C(N)N)cc1 was read as MITF primary inactive, FBW7 activator inactive, GPR151 activ inactive and TEAD-YAP inh inactive.
CCc1ccc(-c2cc(C(=O)Nc3ccc(C(=O)OC)cc3)c3ccccc3n2)cc1 was read as MITF primary inactive, FBW7 activator inactive, GPR151 activ inactive and TEAD-YAP inh inactive.
Screening CCOC(=O)CC1=C(C(=O)OCC)C(c2ccc(F)cc2)C(C#N)=C(N)O1 (centres undefined) returned MITF primary inactive, FBW7 activator inactive, GPR151 activ inactive and TEAD-YAP inh inactive.
Screening Cc1cc(=O)n(C)c(=O)n1CCCNC(C)c1ccccc1 (centres undefined) returned MITF primary 84, FBW7 activator inactive, GPR151 activ inactive, TEAD-YAP inh inactive, MITF inh conf inactive and AlphaScreen intf2 inactive.
For COc1ccc(S(=O)(=O)N2CCC(N3CCN(c4ccccc4F)CC3)CC2)cc1 the results were MITF primary 52.0, FBW7 activator inactive, GPR151 activ inactive, TEAD-YAP inh inactive, MITF inh conf inactive and AlphaScreen intf2 inactive.
For Cc1cc(Cl)c(OCCCN2CCNCC2)c(Br)c1 the results were MITF primary inactive, FBW7 activator inactive, GPR151 activ inactive and TEAD-YAP inh inactive.
`Cc1nn(C)c(C)c1-c1nc(Nc2ccccc2)c2ncn(-c3ccsc3)c2n1` gave MITF primary inactive, FBW7 activator inactive, GPR151 activ inactive and TEAD-YAP inh inactive.
O=C1CC(N2CCN(CC3CCCO3)CC2)C(=O)N1Cc1ccccc1 (centres undefined) was read as MITF primary 75, FBW7 activator inactive, GPR151 activ inactive, TEAD-YAP inh inactive, MITF inh conf inactive and AlphaScreen intf2 inactive.
`CCN1CCN(C(c2cccs2)c2nnnn2CCc2ccccc2)CC1` (centres undefined) gave MITF primary inactive, FBW7 activator inactive, GPR151 activ inactive and TEAD-YAP inh inactive.
`COc1cc(OC)c(OC)cc1CN1CCN(Cc2ccccc2[N+](=O)[O-])CC1` gave MITF primary 72, FBW7 activator inactive, GPR151 activ inactive, TEAD-YAP inh inactive, MITF inh conf inactive and AlphaScreen intf2 inactive.
For O=C(CNCCN1CCCCC1)Nc1ccc(N2CCCC2)cc1 the results were MITF primary 83, FBW7 activator inactive, GPR151 activ inactive, TEAD-YAP inh inactive, MITF inh conf inactive and AlphaScreen intf2 61.
CN(CCc1ccccn1)Cc1ccc(F)c(Br)c1 was read as MITF primary 68, FBW7 activator inactive, GPR151 activ inactive, TEAD-YAP inh inactive, MITF inh conf inactive and AlphaScreen intf2 inactive.
For O=[N+]([O-])c1cccc(CN2CCN(Cc3ccccn3)CC2)c1 the results were MITF primary 101, FBW7 activator inactive, GPR151 activ inactive, TEAD-YAP inh inactive, MITF inh conf inactive and AlphaScreen intf2 inactive.
Screening CN=c1scc(C)n1/N=C/C1CCCCC1 returned MITF primary 97, FBW7 activator inactive, GPR151 activ inactive, TEAD-YAP inh inactive, MITF inh conf inactive and AlphaScreen intf2 inactive.
